# Test results as given in PubChem BioAssay (NCATS).
# “And” between values parts separate entries of the source, which are not always exact repeats. Equal values may be shown once. Records with an inconclusive call do not appear. The source made the active and inactive calls. Unless noted, calls come from the whole dose curve; as a rule, active = well fitted curve in the direction sought with a large enough effect; inconclusive = small, poorly fitted or top-dose-only effect, or another doubt; inactive = no such curve, though single readings can be large; an effect the other way counts as inactive or inconclusive.
# How the values were obtained:
# [1] = test system: Zika virus NS2B-NS3 protease; test: Primary screen GU AMC qHTS for Zika virus inhibitors (AID 1347154);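 note: 0% = no-inhibitor control and -100% = no-enzyme control; nearly all actives have a fitted effect of over 70% in size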
# How it was run: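 Unlinked Zika NS2B hydrophilic domain/NS3 protease domain noncovalent complex (25 nM final) in 10 mM Tris-HCl pH 8.0, 0.01% Tween 20, with AMC peptide substrate. Fluorescence (ex 340, em 450 nm) change over 15 min, room temperature; percent inhibition fitted to 4-parameter Hill equation.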
# [2] = biological target: Glucocorticoid receptor (Homo sapiens) (UniProt P04150); test: GR-GFP Redistribution (AID 450;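 active = compounds whose dose series gives a full or clear partial fitted curve of increased nuclear translocation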; note: potency is the fitted concentration of half-maximal effect); details: U2OS GR-GFP nuclear translocation, laser cytometry, 2 h
# Glucocorticoid receptor (Homo sapiens), sequence (P04150 whole entry, looked up, the tested form may be a part): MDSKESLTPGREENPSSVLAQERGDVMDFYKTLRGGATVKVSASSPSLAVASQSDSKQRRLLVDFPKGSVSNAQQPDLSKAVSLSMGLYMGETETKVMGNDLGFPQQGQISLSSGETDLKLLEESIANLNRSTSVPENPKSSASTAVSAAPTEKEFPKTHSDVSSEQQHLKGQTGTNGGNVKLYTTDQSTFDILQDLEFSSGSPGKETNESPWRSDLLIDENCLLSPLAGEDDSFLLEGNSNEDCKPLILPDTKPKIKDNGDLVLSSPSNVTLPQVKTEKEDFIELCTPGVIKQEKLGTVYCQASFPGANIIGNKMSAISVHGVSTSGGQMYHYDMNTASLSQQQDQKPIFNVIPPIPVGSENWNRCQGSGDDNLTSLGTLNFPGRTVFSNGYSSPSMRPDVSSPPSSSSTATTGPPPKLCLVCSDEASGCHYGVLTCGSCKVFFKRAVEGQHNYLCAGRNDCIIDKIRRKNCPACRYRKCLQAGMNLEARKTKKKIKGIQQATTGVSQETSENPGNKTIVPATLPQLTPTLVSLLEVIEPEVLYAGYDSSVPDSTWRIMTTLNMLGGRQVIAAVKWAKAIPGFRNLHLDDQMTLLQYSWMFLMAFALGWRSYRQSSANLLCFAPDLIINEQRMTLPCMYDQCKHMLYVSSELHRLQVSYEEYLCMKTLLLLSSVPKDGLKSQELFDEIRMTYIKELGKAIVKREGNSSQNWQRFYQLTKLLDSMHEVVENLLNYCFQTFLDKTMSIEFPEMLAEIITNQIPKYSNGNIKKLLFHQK
# [3] = biological target: Glucocorticoid receptor (Homo sapiens) (UniProt P04150); test: GR-EFC Redistribution (AID 451; calls by dose curve; note: potency is the fitted concentration of half-maximal effect); details: CHO-K1 GR-EFC translocation, beta-gal luminescence, 2 h
# How it was run: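 CHO-K1 cells stably expressing nuclear-localized β-gal enzyme acceptor and GR fused C-terminally to the enzyme donor fragment; ligand-driven nuclear translocation restores β-gal by complementation. Compounds titrated up to 46 uM final, 2 h at 37 °C; luminescence read.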
# [4] = biological target: Mitogen-activated protein kinase 10 (Mus musculus) (UniProt Q61831); test: JNK3 AlphaScreen Assay (AID 530; active = well fitted curve in either direction with a large enough effect, not every such curve was filed as active;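 note: kinase came from lysate of stimulated human HepG2 cells; signal reports phosphorylation of biotinylated GST-cJun 1-79 at Ser73 with 10 µM ATP; % is set by controls: 0 for no effect and ±100 for the full control effect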)
# How it was run: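 JNK3 came from HepG2 lysates pre-activated with IL-1beta and TNF-alpha and phosphorylated biotinylated GST-cJun (1-79) at 10 uM ATP, pH 7.6, room temperature. Compounds were titrated. AlphaScreen signal used anti-phospho-cJun (Ser73) antibody.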
# [5] = biological target: Cytochrome P450 3A4 (Homo sapiens) (UniProt P08684); test: qHTS Assay for Inhibitors and Substrates of Cytochrome P450 3A4 (AID 884); note: potency is the fitted concentration of half-maximal effect; nearly all actives have a fitted effect of over 50% in size
# Cytochrome P450 3A4 (Homo sapiens), sequence (P08684 whole entry, looked up): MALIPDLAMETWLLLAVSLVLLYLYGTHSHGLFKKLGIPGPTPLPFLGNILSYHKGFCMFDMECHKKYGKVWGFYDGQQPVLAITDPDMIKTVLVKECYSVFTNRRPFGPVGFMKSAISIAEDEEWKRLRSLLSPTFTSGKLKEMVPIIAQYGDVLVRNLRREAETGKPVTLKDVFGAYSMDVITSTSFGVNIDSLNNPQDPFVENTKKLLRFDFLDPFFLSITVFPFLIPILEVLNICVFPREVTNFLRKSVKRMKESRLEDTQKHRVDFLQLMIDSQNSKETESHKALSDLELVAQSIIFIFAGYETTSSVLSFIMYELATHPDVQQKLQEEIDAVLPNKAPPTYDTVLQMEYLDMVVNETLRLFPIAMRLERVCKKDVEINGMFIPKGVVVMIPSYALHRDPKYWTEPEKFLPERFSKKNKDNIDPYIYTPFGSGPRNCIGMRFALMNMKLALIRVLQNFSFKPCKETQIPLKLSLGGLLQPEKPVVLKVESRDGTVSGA
# How it was run: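 20 nM human CYP3A4 with 25 uM Luciferin-PPXE (at KM) in 200 mM KPO4, preincubated 10 min with compound; NADPH regeneration started a 60 min RT reaction. Luciferin detected by luminescence, normalized to 57 uM ketoconazole as full inhibition.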
# [6] = biological target: Cytochrome P450 3A4 (Homo sapiens) (UniProt P08684); test: qHTS Assay for Activators of Cytochrome P450 3A4 (AID 885); note: nearly all actives have a fitted effect of over 65% in size
# How it was run: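 Steps: enzyme/substrate mix dispensed; compound added, 10 min RT; NADPH regeneration solution added, 60 min RT; luciferin detection buffer stops reaction; 20 min later luminescence measured.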
# [7] = biological target: DNA dC->dU-editing enzyme APOBEC-3G (Homo sapiens) (UniProt Q9HC16); test: qHTS for inhibitors of Vif-A3G interactions: Validation (AID 588379); note: 0% is about no effect
# DNA dC->dU-editing enzyme APOBEC-3G (Homo sapiens), sequence (Q9HC16 whole entry, looked up): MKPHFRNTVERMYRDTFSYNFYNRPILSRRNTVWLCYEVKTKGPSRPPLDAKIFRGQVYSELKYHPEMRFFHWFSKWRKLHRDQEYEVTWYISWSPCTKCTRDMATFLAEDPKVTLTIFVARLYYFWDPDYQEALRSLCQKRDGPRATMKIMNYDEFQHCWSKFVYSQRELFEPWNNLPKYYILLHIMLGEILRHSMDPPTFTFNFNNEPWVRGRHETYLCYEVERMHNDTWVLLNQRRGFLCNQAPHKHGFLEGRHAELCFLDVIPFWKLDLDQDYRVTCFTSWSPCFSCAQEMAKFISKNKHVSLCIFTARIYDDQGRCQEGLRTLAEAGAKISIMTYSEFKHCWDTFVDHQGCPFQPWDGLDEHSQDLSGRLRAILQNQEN
# How it was run: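 HeLa cells stably expressing Vif and A3G-eYFP, 700 cells/well, incubated overnight at 37 deg C, then exposed to compound overnight at 37 deg C. Inhibition of Vif-mediated degradation read as increased yellow fluorescence (Ex 488/Em 500-530) by laser-scanning cytometry.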
# [8] = Confirmatory screen GU Rhodamine qHTS for Zika virus inhibitors qHTS (AID 1347157); note: nearly all actives have a fitted effect of over 70% in size; note: potency is the fitted concentration of half-maximal effect;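 for activity change, negative = inhibition: plate controls were no-inhibitor wells for no effect and no-enzyme wells for full effect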
# How it was run: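 Enzyme 25 nM in Tris-HCl pH 8.0 + 0.01% Tween 20; compounds up to 114 microM, 15 min RT dark; + Rhod110 substrate 1.5 microM; read t0 and 15 min; delta fluorescence → % inhibition → 4-parameter Hill fit.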
# [9] = ZIKV-mCherry secondary qHTS for Zika virus inhibitors (AID 1347158); note: top concentration of the series differs between compounds
# How it was run: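 After overnight seeding at 37 °C, Vero cells receive compound and then ZIKV-mCherry (MOI 1). Following 48-72 h infection, cells are fixed, counterstained with Hoechst, and imaged; percent infected cells is derived from an mCherry intensity cut-off of 450 RFU.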
# [10] = Confirmatory screen NINDS Rhodamine qHTS for Zika virus inhibitors (AID 1347161); note: nearly all actives have a fitted effect of over 60% in size; note: potency is the fitted concentration of half-maximal effect;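 for activity change, negative = inhibition: purified Zika NS2B-NS3 protease with linked NS2B cofactor domain and Rhodamine110 peptide substrate; plate controls were no-inhibitor control for no effect and no-enzyme control for full effect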
# How it was run: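 Percent inhibition, normalized to uninhibited and enzyme-free controls, is fitted to a 4-parameter Hill equation. Fluorescence change comes from a 15-min cleavage of 1.5 microM bis-peptide Rhodamine110 substrate by 25 nM linked NS2B-NS3 at room temperature.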
# [11] = qHTS Assay for Lipid Storage Modulators (AID 1519; calls by dose curve; for activity change, negative = inhibition: % is set by controls: 0 for no effect and ±100 for the full control effect); details: Drosophila S3 cells, BODIPY lipid droplet/cell ratio, laser cytometry, cells loaded with oleic acid
# How it was run: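 Cells seeded at 5,000 per well were treated with compounds over a concentration series and loaded with oleic acid (400 uM, as added). Lipid droplet fluorescence (488 nm excitation, 500-530 nm channel) was read by laser-scanning cytometry and normalized to 20 uM Triacsin C.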
smiles,measurement,setting,value
CC(C)N=C(N)N=C(N)Nc1ccc(Cl)cc1,Potency,[1],inactive
COc1ccccc1CC(=N)N1C[C@@H]2C(=O)CCC(c3ccccc3)(c3ccccc3)[C@@H]2C1,Potency,[2],> 46 µM (inactive)
same,Potency,[3],> 46 µM (inactive)
same,Potency,[4],inactive
same,Potency,[5],3.16 µM (active)
same,Potency,[6],inactive
same,Potency,[7],inactive
same,Potency,[1],inactive
Cc1c(C2(c3cc(C(C)C)c(O)c(Br)c3C)OS(=O)(=O)c3ccccc32)cc(C(C)C)c(O)c1Br,Potency,[8],5.01 µM (active)
same,Potency,[9],inactive
same,Potency,[10],5.62 µM (active)
CC(C)Oc1cccc(-n2c(CCc3c[nH]c4ccc(Br)cc34)nc3ccccc3c2=O)c1,Potency,[2],> 46 µM (inactive)
same,Potency,[3],> 46 µM (inactive)
same,Potency,[4],inactive
same,Potency,[5],3.98 µM (active)
same,Potency,[6],inactive
same,Potency,[7],inactive
same,Potency,[1],inactive
COC(=O)c1ccc([C@H]2Nc3ccc(S(=O)(=O)Nc4cccc(C)c4)cc3[C@H]3C=CC[C@H]32)cc1,Potency,[8],25.1 µM (active)
same,Potency,[9],inactive
same,Potency,[10],25.1 µM (active)
O=C(O)c1c(Br)c(Br)c(Br)c(Br)c1C1c2ccc(O)cc2Oc2cc(O)ccc21,Potency,[2],> 46 µM (inactive)
same,"activity change, positive = activation",[6],-36% [at 11.4 µM] (inactive)
same,Potency,[8],12.6 µM (active)
same,Potency,[9],inactive
same,Potency,[10],0.891 µM (active)
CCc1nn2c(=O)cc(COC(=O)c3ccccc3NC(=O)c3ccc(C(C)(C)C)cc3)nc2s1,Potency,[8],inactive
COc1ccc2cccc(N3CCN(CCNC(=O)c4ccc(F)cc4)CC3)c2c1,Potency,[2],> 46 µM (inactive)
same,Potency,[3],> 46 µM (inactive)
same,Potency,[4],inactive
same,Potency,[7],inactive
same,Potency,[1],inactive
CCCCCS(=O)(=O)CCCCCCCCCCn1c(-c2ccc(O)cc2)c(C)c2cc(O)ccc21,Potency,[5],0.631 µM (active)
same,Potency,[6],inactive
same,Potency,[1],inactive
COc1cc(-c2ccc(N=Nc3ccc4c(S(=O)(=O)O)cc(S(=O)(=O)O)c(N)c4c3O)c(OC)c2)ccc1N=Nc1ccc2c(S(=O)(=O)O)cc(S(=O)(=O)O)c(N)c2c1O,Potency,[2],> 20.6 µM (inactive) and > 46 µM (inactive)
same,Potency,[3],> 20.6 µM (inactive) and > 46 µM (inactive)
same,Potency,[5],15.8 µM (active)
same,Potency,[6],inactive
same,"activity change, negative = inhibition",[11]; at 25.7 µM (top of the series),3.4% (inactive)
same,max response,[11]; measured here: cell count channel max response,1.95%
same,max response,[11]; measured here: lipid channel max response,8.3%
same,Potency,[7],inactive
same,Potency,[8],2.82 µM (active)
same,Potency,[9],inactive
same,Potency,[10],2 µM (active)
CCOC(=O)c1ccc(CN(Cc2ccccc2C)S(=O)(=O)c2ccc(F)c(C(=O)Nc3cccc(OC)c3)c2)cc1,Potency,[8],inactive
same,Potency,[10],inactive
C[C@@]12CC[C@@H]3c4ccc(O)cc4C[C@H](CCCCCCCCCS(=O)CCCC(F)(F)C(F)(F)F)[C@H]3[C@@H]1CC[C@@H]2O (stereo partly drawn),Potency,[2],> 46 µM (inactive)
same,Potency,[3],> 46 µM (inactive)
same,Potency,[4],inactive
same,Potency,[7],inactive
same,Potency,[1],inactive
